Screening results as filed in PubChem BioAssay.
VDR inhibitor – blocks the human vitamin D receptor; VDR-SRC2-3 peptide fluorescence polarization, 2 h; Potency, µM, inactives show max response, negative = inhibition, hits mostly inhibitors; actives 0.93% (n = 400,000); AID 504847
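Two reagent solutions held at 4 deg C in the dark were dispensed, compounds pinned at 23 nl, and the mixture incubated 2 h at room temperature. Read-out: fluorescence polarization of VDR–SRC2-3 peptide binding.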
DT40 TDP1 CPT – growth inhibition of DT40 Tdp1-/-;hTDP1 cells with camptothecin (screen for TDP1 inhibitors). chicken DT40 Tdp1-/-;hTDP1 cells + 20 nM CPT, ATP luminescence, 48 h. Potency, µM (highest dose often 46.2 µM), inactives show at the top dose activity change, negative = growth inhibition, hits mostly inhibitors. actives 12% (n = 420,000). AID 686979; note: nearly all actives have a fitted effect of over 55% in size
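Cell growth measured by CellTiter-Glo luminescence after a minimum 48 h, 37 C compound exposure with 20 nM CPT in Tdp1-knockout DT40 cells stably expressing hTDP1, seeded 400/well; qHTS titration format.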
KAT2A inh – GCN5L2 (KAT2A) acetyltransferase inhibition; Q92830; GCN5L2 HAT assay, ThioGlo1 CoA-SH fluorescence; Potency, µM (doses to about 58.9 µM), inactives show at the highest dose activity change, negative = inhibition, most hits filed as inhibitors; actives 0.21% (n = 390,000); AID 504327
Target sequence (Q92830 whole entry, looked up): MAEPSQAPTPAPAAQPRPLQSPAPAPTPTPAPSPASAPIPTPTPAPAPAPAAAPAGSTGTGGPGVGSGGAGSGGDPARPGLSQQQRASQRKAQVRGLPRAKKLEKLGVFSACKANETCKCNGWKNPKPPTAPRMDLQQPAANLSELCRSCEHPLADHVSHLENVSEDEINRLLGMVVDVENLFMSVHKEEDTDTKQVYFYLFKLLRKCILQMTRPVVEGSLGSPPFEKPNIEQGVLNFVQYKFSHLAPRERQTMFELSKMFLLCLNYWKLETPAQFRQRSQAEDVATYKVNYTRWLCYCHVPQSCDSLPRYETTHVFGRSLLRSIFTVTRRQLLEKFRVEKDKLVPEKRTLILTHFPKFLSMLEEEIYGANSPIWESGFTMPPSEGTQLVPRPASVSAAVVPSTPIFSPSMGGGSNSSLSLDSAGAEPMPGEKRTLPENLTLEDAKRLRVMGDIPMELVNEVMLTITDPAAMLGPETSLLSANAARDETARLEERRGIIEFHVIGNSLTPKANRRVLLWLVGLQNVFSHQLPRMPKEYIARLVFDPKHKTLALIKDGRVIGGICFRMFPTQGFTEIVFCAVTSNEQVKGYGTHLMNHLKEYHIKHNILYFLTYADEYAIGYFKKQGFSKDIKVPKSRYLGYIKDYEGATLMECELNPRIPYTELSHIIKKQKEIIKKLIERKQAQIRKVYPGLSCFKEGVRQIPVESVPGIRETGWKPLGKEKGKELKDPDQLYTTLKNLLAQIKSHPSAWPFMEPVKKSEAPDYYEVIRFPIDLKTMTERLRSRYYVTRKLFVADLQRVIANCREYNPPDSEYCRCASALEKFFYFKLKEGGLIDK
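qHTS, 1536-well. 20nM enzyme, pH 7.5 HEPES/EDTA/Tween-20 buffer; 15 min compound preinc., RT. Start: 75uM H3(1-25), 70uM AcCoA, 50uM ThioGlo1. Read Ex340/Em540 at t=0 (autofluorescence flag) and t=20 min.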
PLK1 PBD block – PLK1 (human) polo-box domain binding inhibition. Potency, µM, for inactives: max response, negative = inhibition, actives largely listed as inhibitors. P53350. actives 2.8% (n = 360,000). Plk1 PBD binding of FITC phosphopeptide, fluorescence polarization; note: series mostly up to about 57 µM; nearly all actives have a fitted effect of over 65% in size
TDP1 cell noCPT – qHTS for Inhibitors of human tyrosyl-DNA phosphodiesterase 1 (TDP1): qHTS in cells in absence of CPT | Potency, µM (doses to about 46.2 µM), without a hit: top-dose activity change, negative = growth inhibition, most hits filed as inhibitors | actives 15% (n = 420,000) | DT40 Tdp1-/- hTDP1 cells, no CPT, ATP luminescence, 48 h; note: nearly all actives have a fitted effect of over 55% in size
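Seeded 400 DT40-hTDP1 cells/well (vehicle DMSO, no 20 nM CPT); pinned compounds; ≥48 hr at 37 °C; CellTiter-Glo luminescence as viability measure.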
TDP1 block – inhibitors of human tyrosyl-DNA phosphodiesterase TDP1; recombinant TDP1, AlphaScreen DNA substrate cleavage; Potency, µM (titrated, usually from 130 µM), without a hit: at the highest dose activity change, negative = inhibition, hits mostly inhibitors; actives 0.28% (n = 350,000); AID 485290; note: nearly all actives have a fitted effect of over 40% in size
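Compounds were preincubated with Tdp1 (1 nM final) for 15 min at room temperature before substrate (15 nM final) started a 5 min reaction; beads (10 ug/ml final) were then added for 10 min before AlphaScreen detection.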
* = called active by the depositor; ? = inconclusive; nt = no result shown; [ ] = another dose, or the depositor's remark. Rows were chosen to be rich in hits. Some 18% of all compounds tested hit in one or more screens of this group. Calls come from the whole dose curve; as a rule, active = well fitted curve in the direction sought with a large enough effect; inconclusive = small, poorly fitted or top-dose-only effect, or another doubt; inactive = no such curve, though single readings can be large; an effect the other way counts as inactive or inconclusive. % is set by controls: 0 for no effect and ±100 for the full control effect; potency is the fitted concentration of half-maximal effect.

SMILES	VDR inhibitor	DT40 TDP1 CPT	KAT2A inh	PLK1 PBD block	TDP1 cell noCPT	TDP1 block
O=C(Nc1ccc(S(=O)(=O)N2CCN(Cc3ccccc3)CC2)cc1)c1cnccn1	4%	9.2µM*	-4%	-9%	5.2µM*	1%
COc1cccc(OCc2cc(C(=O)N3CCC(C(O)C(C)C)CC3)no2)c1 (stereo not drawn)	11%	?	-17%	-17%	?	1%
Oc1ccc(/C=N/N2CCN(C3c4ccccc4-c4ccccc43)CC2)cc1O	-1%	8.2µM*	-15%	-4%	10µM*	11%
CC(=O)c1sc(NCCOc2ccc(C)cc2)nc1C	-11%	?	2%	-4%	15µM*	0%
CCCS(=O)(=O)NCc1c(C)ncc2c1CCN(C(=O)c1cccc(C(F)(F)F)c1)C2	nt	4%[9.04 µM]	nt	nt	-9%	nt
Cc1ccc(CCNC(=O)c2cc3n(n2)CCCN(Cc2ccc(C)cc2)C3=O)cc1	11%	?	-5%	nt	?	-6%
O=C(NC1CCCCC1)C(c1ccc(F)cc1)N(Cc1ccccc1)C(=O)CN1C(=O)c2ccccc2S1(=O)=O (stereo not drawn)	4%	21µM*	4%	?	21µM*	0%
CCOc1ccc(N=C(NN)c2ccc3ccccc3n2)cc1	5%	?	-8%	?	?	5%
CCCNC(=O)C1(C)CCN(C(=O)COc2ccc(C(C)(C)C)cc2)C1 (stereo not drawn)	nt	-19%	nt	0%	-27%	nt
COCCCNc1nc2c(c(=O)n(Cc3ccc(F)cc3)c(=O)n2C)n1C	6%	-5%	1%	-1%	-4%	nt
CCC(C)NC(=O)Cc1c(C)c2cc3c(cc2oc1=O)OC(C)(C)CC3 (stereo not drawn)	-8%	?	-11%	2%	15µM*	nt
COc1ccc(N)cc1-n1c(C)ccc1C	23%	7.3µM*	-2%	?	-24%	7%
CCCN1CCc2c(sc(NC(=O)c3ccc(S(=O)(=O)N4CCN(C(=O)OCC)CC4)cc3)c2C(N)=O)C1	8%	?	-5%	11%	?	5%
COCCNC(=O)C1(C)CCCN(Cc2noc(-c3ccccc3OC)n2)C1 (stereo not drawn)	nt	?	nt	-6%	?	nt
CCOC(=O)c1[nH]c(C=O)c(C(=O)OCC)c1C	-4%	0.65µM*	2%	-2%	0.65µM*	3%
Cc1ccn2c(NC3CCCC3)c(-c3cccs3)nc2c1	40µM*	15µM*	-22%	4.2µM*	23µM*	5%
CCC(=O)Nc1sc2c(c1C#N)CCC2	-2%	-7%	-4%	?	-18%	2%
Cc1nc2ccccc2c2c(N)c3ccccc3n12	?	?	-5%	12µM*	21µM*	-12%
O=C(c1ccc(COc2c(F)c(F)cc(F)c2F)o1)N1CCN(c2ccccc2)CC1	4%	18µM*	-4%	-1%	12µM*	-2%
COc1ccc(N2CCN(C(c3cccs3)C(C)NS(=O)(=O)c3ccccc3)CC2)cc1 (stereo not drawn)	-11%	21µM*	-15%	2%	13µM*	6%
COc1cccc(-c2nn(-c3ccccc3)cc2/C=C\C(=O)c2cccs2)c1	8%	-27%	-13%	3%	-28%	1%
Cc1nnc(SCC(=O)NNC(=O)c2ccc(Br)cc2)n1C	25%	5%	0%	-17%	-7%	6%
CCOC(=O)C(=NC1CCS(=O)(=O)C1)NNc1cc(Cl)ccc1Cl (stereo not drawn)	?	-4%	12%	3%	-16%	-6%
O=c1c(-c2ccco2)[n+]([O-])c2ccccc2n1OCc1ccccc1	-29%	12µM*	?	?	12µM*	0%
COc1ccc(C2CC(=O)C3=C(C2)NC(C)=C(C(=O)Nc2ccccc2C)C3c2coc3ccc(C)cc3c2=O)cc1OC (stereo not drawn)	3%	21µM*	-5%	-7%	?	6%
SMILES	VDR inhibitor	DT40 TDP1 CPT	KAT2A inh	PLK1 PBD block	TDP1 cell noCPT	TDP1 block
CCOC(=O)C(CC)Sc1ncnc2c1c(-c1ccccc1)cn2-c1ccc(OC)cc1 (stereo not drawn)	?	?	-18%	nt	21µM*	-3%
Cc1nn(CCCC(=O)Nc2sc3c(c2C#N)CCC3)c(C)c1[N+](=O)[O-]	?	-28%	-9%	30µM*	?	0%
CC(=O)/C(N=Nc1cc2c(c([N+](=O)[O-])c1C)C(C)(C)CC2(C)C)=C(\C)O	-2%	?	2%	2%	18µM*	8%
COc1ccccc1/C=N/NC(=O)c1ccc(NC(=O)c2cccc([N+](=O)[O-])c2)cc1	nt	nt	6%	nt	nt	3%
CCC1CN(Cc2c(C)nc3sccn23)Cc2cc(OC)ccc2O1 (stereo not drawn)	nt	-3%[9.04 µM]	nt	nt	-6%	nt
COCCN(C)C(=O)c1cnn(-c2nccc(-c3cc(C)sc3C)n2)c1C	nt	-2%[9.04 µM]	nt	nt	-15%	nt
Cc1cccc(N2CCN(C(=O)C3CCCN(S(=O)(=O)c4ccc(Br)s4)C3)CC2)c1C (stereo not drawn)	-6%	9.2µM*	-12%	nt	8.2µM*	5%
Cc1cc(/C=N/NC(=O)c2ccncc2)c(C)n1-c1ccccc1	14%	2%	0%	-1%	-26%	6%
O=C(CCc1ccc(S(=O)(=O)N2CCOCC2)cc1)OCC(=O)c1ccccc1F	13%	-1%	-3%	0%	1%	2%
Cc1ccc(OCC(=O)N2N=C(c3ccncc3)CC2(O)C(F)(F)F)cc1C (stereo not drawn)	-29%	?	-2%	-4%	21µM*	nt
Cc1ccc2cc(C#N)c(N3CCCN(S(=O)(=O)c4ccccc4)CC3)nc2c1	7%	?	-12%	3%	26µM*	4%
O=c1c(O[C@@H]2O[C@H](CO)[C@H](O)[C@H](O)[C@H]2O)c(-c2ccc(O)c(O)c2)oc2cc(O)cc(O)c12	nt	nt	-6%	nt	nt	3%
CCOc1cc(/C=N/NC(=O)c2ccc(=O)n(C)c2)ccc1O	-13%	0%	-2%	-4%	-5%	nt
Cc1oc2ccc(O)c(CN(C)Cc3ccccc3)c2c1C(=O)Nc1cccc(Cl)c1C	1%	6.5µM*	-3%	nt	6.5µM*	1%
CCCN1CCN(CCCNC(=O)c2ccc3c(c2)sc2nc(-c4ccc(OC)cc4)cn23)CC1	3%	1.5µM*	-6%	nt	1µM*	5%
